Results: the supplement of paper PMC8728848
This excerpt belongs to a sample that is enriched for the strongest signals.

Assays:
Assay in all cases: glycan array binding signal (z-score within array); higher = stronger binding
Conditions in all cases: glycan notation: IUPAC condensed, linker removed
[1] = target: Fuc(a1-2)Gal(b1-3)GlcNAc(b1-3)[Neu5Ac(a2-6)Gal(b1-4)GlcNAc(b1-6)]Gal(b1-4)Glc
Procedure, shortened: (§1)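 The binding signal is a Z-score computed within each array and averaged over linkers. Arrays of the same protein sequence at different concentrations or buffers were also averaged together. Data originate from 3228 arrays in the Consortium for Functional Glycomics database, kept only where the protein sequence was available.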

[2] = target: Fuc(a1-2)Gal(b1-3)[Fuc(a1-4)]GlcNAc(b1-2)Man(a1-3)[Fuc(a1-2)Gal(b1-3)[Fuc(a1-4)]GlcNAc(b1-2)Man(a1-6)]Man(b1-4)GlcNAc(b1-4)[Fuc(a1-6)]GlcNAc(b1-4)[Fuc(a1-6)]GlcNAc
Procedure, shortened: as §1

[3] = target: Fuc(a1-2)[Gal(a1-3)]Gal(b1-3)GlcNAc(b1-2)Man(a1-3)[Fuc(a1-2)[Gal(a1-3)]Gal(b1-3)GlcNAc(b1-2)Man(a1-6)]Man(b1-4)GlcNAc(b1-4)GlcNAc
Procedure, shortened: as §1

[4] = target: Fuc(a1-2)[Gal(a1-3)]Gal(b1-4)GlcNAc
Procedure, shortened: as §1

[5] = target: Fuc(a1-2)[Gal(a1-3)]Gal(b1-4)GlcNAc(b1-2)Man(a1-3)[Fuc(a1-2)[Gal(a1-3)]Gal(b1-4)GlcNAc(b1-2)Man(a1-6)]Man(b1-4)GlcNAc(b1-4)GlcNAc
Procedure, shortened: as §1

[6] = target: Fuc(a1-2)[Gal(a1-3)]Gal(b1-4)GlcNAc(b1-3)GalNAc
Procedure, shortened: as §1

[7] = target: Fuc(a1-2)[Gal(a1-3)]Gal(b1-4)[Fuc(a1-3)]GlcNAc
Procedure, shortened: as §1

[8] = target: Fuc(a1-2)[GalNAc(a1-3)]Gal(b1-3)GalNAc(a1-3)[Fuc(a1-2)]Gal(b1-4)GlcNAc
Procedure, shortened: as §1

[9] = target: Fuc(a1-2)[GalNAc(a1-3)]Gal(b1-3)GalNAc(b1-3)Gal(a1-4)Gal(b1-4)Glc
Procedure, shortened: as §1

[10] = target: Fuc(a1-2)[GalNAc(a1-3)]Gal(b1-4)GlcNAc(b1-3)Gal(b1-4)GlcNAc(b1-3)Gal(b1-4)GlcNAc
Procedure, shortened: as §1

[11] = target: Fuc(a1-2)[GalNAc(a1-3)]Gal(b1-4)GlcNAc(b1-6)GalNAc
Procedure, shortened: as §1

[12] = target: Fuc(a1-3)[Gal(b1-4)]GlcNAc(b1-2)Man
Procedure, shortened: as §1

[13] = target: Fuc(a1-3)[Gal3S(b1-4)]GlcNAc6S
Procedure, shortened: as §1

Gal(a1-3)Gal(b1-4)Glc = target: Gal(a1-3)Gal(b1-4)Glc
Procedure, shortened: as §1

Gal(a1-4)Gal(b1-4)Glc = target: Gal(a1-4)Gal(b1-4)Glc
Procedure, shortened: as §1

[14] = target: Gal(b1-3)GlcNAc(a1-6)Gal(b1-4)GlcNAc
Procedure, shortened: as §1

[15] = target: Gal(b1-3)GlcNAc(b1-2)Man(a1-3)[Gal(b1-3)GlcNAc(b1-2)Man(a1-6)]Man(b1-4)GlcNAc(b1-4)[Fuc(a1-6)]GlcNAc
Procedure, shortened: as §1

[16] = target: Gal(b1-4)GlcNAc(b1-2)Man(a1-3)[Gal(b1-4)GlcNAc(b1-2)Man(a1-6)][GlcNAc(b1-4)]Man(b1-4)GlcNAc(b1-4)[Fuc(a1-6)]GlcNAc
Procedure, shortened: as §1

[17] = target: Gal(b1-4)GlcNAc(b1-2)Man(a1-6)Man(b1-4)GlcNAc(b1-4)GlcNAc
Procedure, shortened: as §1

[18] = target: Gal(b1-4)GlcNAc(b1-3)Gal(b1-4)GlcNAc
Procedure, shortened: as §1

[19] = target: Gal(b1-4)GlcNAc(b1-3)Gal(b1-4)GlcNAc(b1-3)Gal(b1-4)GlcNAc(b1-2)Man(a1-3)[Gal(b1-4)GlcNAc(b1-3)Gal(b1-4)GlcNAc(b1-3)Gal(b1-4)GlcNAc(b1-2)Man(a1-6)]Man(b1-4)GlcNAc(b1-4)GlcNAc
Procedure, shortened: as §1

[20] = target: Gal(b1-4)GlcNAc(b1-3)Gal(b1-4)GlcNAc(b1-3)Gal(b1-4)GlcNAc(b1-3)Gal(b1-4)GlcNAc(b1-3)Gal(b1-4)GlcNAc(b1-2)[Gal(b1-4)GlcNAc(b1-3)Gal(b1-4)GlcNAc(b1-3)Gal(b1-4)GlcNAc(b1-3)Gal(b1-4)GlcNAc(b1-3)Gal(b1-4)GlcNAc(b1-6)]Man(a1-6)[Gal(b1-4)GlcNAc(b1-3)Gal(b1-4)GlcNAc(b1-3)Gal(b1-4)GlcNAc(b1-3)Gal(b1-4)GlcNAc(b1-3)Gal(b1-4)GlcNAc(b1-2)Man(a1-3)]Man(b1-4)GlcNAc(b1-4)[Fuc(a1-6)]GlcNAc
Procedure, shortened: as §1

[21] = target: Gal(b1-4)GlcNAc(b1-6)GalNAc
Procedure, shortened: as §1

Gal3S4S(b1-4)GlcNAc = target: Gal3S4S(b1-4)GlcNAc
Procedure, shortened: as §1

[22] = target: GalNAc(a1-3)GalNAc(b1-3)Gal(a1-4)Gal(b1-4)GlcNAc
Procedure, shortened: as §1

[23] = target: GalNAc(b1-3)Gal(a1-4)Gal(b1-4)GlcNAc
Procedure, shortened: as §1

GalNAc(b1-4)GlcNAc = target: GalNAc(b1-4)GlcNAc
Procedure, shortened: as §1

[24] = target: GalNAc(b1-4)GlcNAc(b1-2)Man
Procedure, shortened: as §1

[25] = target: GalNAc(b1-4)GlcNAc(b1-3)GalNAc(b1-4)GlcNAc
Procedure, shortened: as §1

GalNAc(b1-4)GlcNAc6S = target: GalNAc(b1-4)GlcNAc6S
Procedure, shortened: as §1

GlcA(b1-6)Gal = target: GlcA(b1-6)Gal
Procedure, shortened: as §1

[26] = target: GlcNAc(a1-4)Gal(b1-4)GalNAc
Procedure, shortened: as §1

[27] = target: GlcNAc(a1-4)Gal(b1-4)GlcNAc(b1-3)Gal(b1-4)GlcNAc
Procedure, shortened: as §1

[28] = target: GlcNAc(b1-2)Gal(b1-3)GalNAc
Procedure, shortened: as §1

[29] = target: GlcNAc(b1-2)[GlcNAc(b1-6)]Man(a1-6)[GlcNAc(b1-2)Man(a1-3)]Man(b1-4)GlcNAc(b1-4)GlcNAc
Procedure, shortened: as §1

[30] = target: GlcNAc(b1-2)[GlcNAc(b1-6)]Man(a1-6)[GlcNAc(b1-2)Man(a1-3)]Man(b1-4)GlcNAc(b1-4)[Fuc(a1-6)]GlcNAc
Procedure, shortened: as §1

[31] = target: GlcNAc(b1-3)Gal(b1-4)GlcNAc
Procedure, shortened: as §1

[32] = target: GlcNAc(b1-3)Gal(b1-4)GlcNAc(b1-6)[Gal(b1-3)]GalNAc
Procedure, shortened: as §1

GlcNAc(b1-4)GlcNAc = target: GlcNAc(b1-4)GlcNAc
Procedure, shortened: as §1

[33] = target: Neu5Ac(a2-3)Gal(b1-3)GlcNAc
Procedure, shortened: as §1

[34] = target: Neu5Ac(a2-3)Gal(b1-3)[GlcNAc(b1-6)]GalNAc
Procedure, shortened: as §1

[35] = target: Neu5Ac(a2-3)Gal(b1-4)GlcNAc
Procedure, shortened: as §1

[36] = target: Neu5Ac(a2-3)Gal(b1-4)GlcNAc(b1-3)Gal(b1-4)GlcNAc(b1-2)Man(a1-3)[Neu5Ac(a2-3)Gal(b1-4)GlcNAc(b1-3)Gal(b1-4)GlcNAc(b1-2)Man(a1-6)]Man(b1-4)GlcNAc(b1-4)GlcNAc
Procedure, shortened: as §1

[37] = target: Neu5Ac(a2-3)Gal(b1-4)GlcNAc(b1-3)Gal(b1-4)GlcNAc(b1-3)Gal(b1-4)GlcNAc(b1-2)Man(a1-3)[Neu5Ac(a2-3)Gal(b1-4)GlcNAc(b1-3)Gal(b1-4)GlcNAc(b1-3)Gal(b1-4)GlcNAc(b1-2)Man(a1-6)]GalNAc
Procedure, shortened: as §1

[38] = target: Neu5Ac(a2-3)Gal(b1-4)[Fuc(a1-3)]GlcNAc(b1-6)[Neu5Ac(a2-3)Gal(b1-3)]GalNAc
Procedure, shortened: as §1

[39] = target: Neu5Ac(a2-6)Gal(b1-4)GlcNAc
Procedure, shortened: as §1

[40] = target: Neu5Ac(a2-6)Gal(b1-4)GlcNAc(b1-2)Man(a1-3)[Neu5Ac(a2-3)Gal(b1-4)GlcNAc(b1-2)Man(a1-6)]Man(b1-4)GlcNAc(b1-4)GlcNAc
Procedure, shortened: as §1

[41] = target: Neu5Ac(a2-6)Gal(b1-4)GlcNAc(b1-3)Gal(b1-3)GlcNAc
Procedure, shortened: as §1

[42] = target: Neu5Ac(a2-6)GlcNAc(b1-4)GlcNAc(b1-4)GlcNAc
Procedure, shortened: as §1

[43] = target: Neu5Ac(a2-8)Neu5Ac(a2-3)[GalNAc(b1-4)]Gal(b1-4)Glc
Procedure, shortened: as §1

B1: SJA (Sophora japonica) (protein)
chain: FLGLFNSGGYSSSYQIVAVEFDTYINEWDPKTRHIGIDINSINSTKTVTWGWENGEVAIVLISYKAATETLTVSLTYPSSQTSYILSAAVDLKSILPEWVRIGF
For B1, the “glycan array binding signal (z-score)” value [1] was -0.155, the “glycan array binding signal (z-score)” value [2] was -0.175 and the “glycan array binding signal (z-score)” value [3] was 4.34. The “glycan array binding signal (z-score)” value [4] was 2.19, the “glycan array binding signal (z-score)” value [5] was 4.98 and the “glycan array binding signal (z-score)” value [6] was 0.012. For the same binder, the “glycan array binding signal (z-score)” value [7] was 6.46, the “glycan array binding signal (z-score)” value [8] was -0.406 and the “glycan array binding signal (z-score)” value [9] was -0.202. For the same binder, the “glycan array binding signal (z-score)” value [10] was 0.248, the “glycan array binding signal (z-score)” value [11] was -0.199 and the “glycan array binding signal (z-score)” value [12] was -0.248. The “glycan array binding signal (z-score)” value [13] was -0.061, the “glycan array binding signal (z-score)” value (Gal(a1-3)Gal(b1-4)Glc) was -0.143 and the “glycan array binding signal (z-score)” value (Gal(a1-4)Gal(b1-4)Glc) was -0.134. For the same binder, the “glycan array binding signal (z-score)” value [14] was -0.076, the “glycan array binding signal (z-score)” value [15] was -0.007 and the “glycan array binding signal (z-score)” value [16] was -0.337. For the same binder, the “glycan array binding signal (z-score)” value [17] was -0.334, the “glycan array binding signal (z-score)” value [18] was -0.148 and the “glycan array binding signal (z-score)” value [19] was 2.39. For the same binder, the “glycan array binding signal (z-score)” value [20] was 2.24, the “glycan array binding signal (z-score)” value [21] was -0.118 and the “glycan array binding signal (z-score)” value (Gal3S4S(b1-4)GlcNAc) was -0.23. For the same binder, the “glycan array binding signal (z-score)” value [22] was -0.341, the “glycan array binding signal (z-score)” value [23] was -0.186 and the “glycan array binding signal (z-score)” value (GalNAc(b1-4)GlcNAc) was 3.38. The “glycan array binding signal (z-score)” value [24] was 2.46, the “glycan array binding signal (z-score)” value [25] was 8.25 and the “glycan array binding signal (z-score)” value (GalNAc(b1-4)GlcNAc6S) was 3.05. For the same binder, the “glycan array binding signal (z-score)” value (GlcA(b1-6)Gal) was -0.111, the “glycan array binding signal (z-score)” value [26] was -0.15 and the “glycan array binding signal (z-score)” value [27] was -0.229. For the same binder, the “glycan array binding signal (z-score)” value [28] was -0.192, the “glycan array binding signal (z-score)” value [29] was -0.255 and the “glycan array binding signal (z-score)” value [30] was -0.375. The “glycan array binding signal (z-score)” value [31] was -0.101, the “glycan array binding signal (z-score)” value [32] was -0.24 and the “glycan array binding signal (z-score)” value (GlcNAc(b1-4)GlcNAc) was -0.142. The “glycan array binding signal (z-score)” value [33] was -0.139, the “glycan array binding signal (z-score)” value [34] was -0.156 and the “glycan array binding signal (z-score)” value [35] was -0.241. The “glycan array binding signal (z-score)” value [36] was 0.783, the “glycan array binding signal (z-score)” value [37] was 3.51 and the “glycan array binding signal (z-score)” value [38] was -0.056. The “glycan array binding signal (z-score)” value [39] was -0.22, the “glycan array binding signal (z-score)” value [40] was -0.178 and the “glycan array binding signal (z-score)” value [41] was -0.207. The “glycan array binding signal (z-score)” value [42] was -0.288 and the “glycan array binding signal (z-score)” value [43] was -0.232.
